The campaign covered roughly 310,000 compounds. About 410 (0.13%) were called active. About 2% were inconclusive and are not listed. The rule behind the calls is not given here. Only a sample is shown. Potency and affinity values are given separately.
Assay: inhibition of RSV-induced cytopathic effect – HEp-2 cells, primary 10 µM value included (AID 2391)
Conditions: at 10 µM, active compounds read high

CPE inhibition, inactive:
COc1ccc(-c2ccc3c(N)c(C(=O)c4ccc(OC)c(OC)c4)sc3n2)cc1 1.75%
COc1ccc(NC(=O)c2sc3nc(-c4cccnc4)ccc3c2N)cc1OC 1.58%
O=C(Nc1nc(-c2ccccc2)cs1)c1cccc([N+](=O)[O-])c1C(=O)O 0.63%
CCCC(=O)Oc1ccc(C2NC(=O)c3ccccc3O2)cc1OC (stereo not drawn) -0.32%
CCNS(=O)(=O)c1ccc(CCC(=O)NCc2ccccn2)cc1 -0.26%
CS(=O)(=O)N1N=C(c2ccco2)CC1c1ccc(Br)cc1 (stereo not drawn) -1.1%
CCOc1c(Cl)cc(CNCc2ccccn2)cc1OC 0.14%
C/C(N)=C(/C#N)C(=O)COC(=O)CNS(=O)(=O)c1ccc(C)cc1 0.79%
C/C(N)=C(/C#N)C(=O)COC(=O)CNS(=O)(=O)c1c(F)cccc1F 1.63%
CCOC(=O)c1sc(=NC(=O)c2ccc(OC(C)C)cc2)n(C)c1C -0.02%
Cc1cc[n+](C(C)C(=O)c2ccc(Cl)cc2)cc1 (stereo not drawn) 0.43%
COC(=O)C1=C(N)Oc2cc(C)n(Cc3ccccc3)c(=O)c2C1c1ccccc1 (stereo not drawn) 3.61%
O=C(Nc1ccccc1N1CCN(C(=O)c2ccc(Cl)cc2)CC1)c1ccc(Br)cc1 10.3%
CN(C)C(=O)COC(=O)c1ccccc1OCC(=O)Nc1ccc(SC(F)F)cc1 0.56%
CC(C)(C)NC(=O)COC(=O)c1ccccc1Nc1ccc(SC(F)F)cc1 20.3%
c1ccc2[nH]cnc2c1 3.25%
Clc1cc2nc[nH]c2cc1Cl 2.89%
OCc1cn(-c2ccc(Cl)cc2)nn1 0.61%
COc1cc(NC(=O)C2CC(=O)N(CCc3ccc(F)cc3)C2)cc(OC)c1OC (stereo not drawn) 1.32%
CCCn1c2ccc(F)cc2c2nnc(NN)nc21 2.66%
CCn1c2ccc(F)cc2c2nnc(NN)nc21 8.49%
Cc1nn(-c2ccccc2)cc1/C=N/NS(=O)(=O)c1ccccc1 0.36%
O=S(=O)(c1cccc(-c2csc(-c3cccnc3)n2)c1)N1CCOCC1 18.8%
Cc1nc(-c2cccc(S(=O)(=O)N3CCOCC3)c2)cs1 2.05%
CC(C)(C)c1ccc(C(=O)c2c[nH]c(C(=O)NCCCn3ccnc3)c2)cc1 15.1%
CC(C)[C@H](NC(=O)N1CCn2c1nc1ccccc12)C(=O)NCc1ccc(F)cc1 7.05%
CC(C)[C@H](NC(=O)N1CCn2c1nc1ccccc12)C(=O)NCc1ccco1 5.22%
COc1cc(C(=O)NNC(=O)COc2ccccc2Cl)ccc1OCC(=O)N1CCOCC1 0.6%
O=C(Nc1cccc(NC(=O)c2ccccc2Cl)c1)c1ccco1 2.07%
c1ccc(N2CCN(c3ncnc4scc(-c5cccs5)c34)CC2)cc1 12.1%
COc1ccccc1C(=O)NCCCNc1ccc([N+](=O)[O-])cc1 0.97%
CCn1c(=O)c2cc(C(=O)N(C)c3ccccc3F)sc2c2ccccc21 17.4%
CCn1c(=O)c2cc(C(=O)N(C)c3ccc(OC)cc3OC)sc2c2ccccc21 13.1%
Cc1ccc(-c2nn(-c3ccccc3)cc2CN(Cc2ccccc2)C(=O)c2ccco2)o1 22.2%
CCCCC(NC(=O)Cc1c(C)c2cc3c(C)c(C)oc3c(C)c2oc1=O)C(=O)O (stereo not drawn) 1.13%
Cc1c(CC(=O)N[C@@H](C)C(=O)O)c(=O)oc2c(C)c3occ(-c4ccccc4)c3cc12 6.88%
COc1ccc(Cl)cc1N(C(C)C(=O)O)S(C)(=O)=O (stereo not drawn) 1.24%
CC(C)COc1ccc(C(=O)NNC(=O)c2ccc(=O)[nH]c2)cc1 0.85%
CCCCn1c(N)c(N(CCOC)C(=O)c2cc(CC)c(C)s2)c(=O)[nH]c1=O 0.21%
COc1ccccc1N(Cc1ccccc1)S(=O)(=O)c1cccc(C(=O)Nc2ccccn2)c1 40.2%
COc1ccccc1N(Cc1ccccc1)S(=O)(=O)c1cccc(C(=O)Nc2ccc(C)cn2)c1 40.7%
Cc1ccc(N(CCC#N)C(=O)COC(=O)C2CCN(S(=O)(=O)c3ccc(C)c(C)c3)CC2)cc1 3.94%
CCN(CC)c1ccc(-c2nnc(SCC(=O)N(CCOC)c3c(N)n(CC(C)C)c(=O)[nH]c3=O)o2)cc1 8.83%
COCCN(C(=O)CSc1nnc(-c2ccc(Cl)cc2)o1)c1c(N)n(CC(C)C)c(=O)[nH]c1=O 2.35%
COc1cc(OC)c2c(C)cc(=O)oc2c1 0.35%
CCc1cc(=O)oc2cc(OC(C)=O)cc(OC(C)=O)c12 5.44%
CCOc1ccccc1N(CC(=O)N1CCC(C(N)=O)CC1)S(=O)(=O)c1ccc(SC)cc1 1.65%
Cc1ccc(Cl)cc1NC(=O)CSc1sc2c(O)cc(=O)[nH]c2c1C#N -0.05%
Cc1ccc(C)c(OCC(=O)NCC(c2ccco2)N2CCCCC2)c1 (stereo not drawn) -1.03%
OCCOCCn1c(C(CO)Nc2nc(-c3ccc(Cl)cc3)cs2)nc2ccccc21 (stereo not drawn) 9.48%
c1ccc(Nc2nc(-c3ccncc3)nc3ccccc23)cc1 4.52%
Fc1ccc(Nc2nc(-c3ccncc3)nc3ccccc23)cc1 4.4%
COc1ccc(C(=O)NCCn2cc(SCC(=O)NCC3CCCO3)c3ccccc32)cc1 (stereo not drawn) 0.51%
Cc1ccc(S(=O)(=O)N2CCC(C(=O)Nc3ccc(S(=O)(=O)N4CCCC4)cc3)CC2)cc1 0.34%
Cc1ccc(NC(=O)C2CCN(S(=O)(=O)c3ccc(F)cc3)CC2)cc1 -1.19%
CC(NC(=O)c1ccccc1NC(=O)c1ccccc1)C(=O)N1CCOCC1 (stereo not drawn) 3.72%
CN1CCc2[nH]c3ccc(C(=O)NN)cc3c2C1 -1.2%
Cc1ccc2[nH]c3c(c2c1)CN(C)CC3 -0.58%

Source: PubChem BioAssay AID2391 (Southern Research Specialized Biocontainment Screening …, 2010)
